This is part of a sample that, as a whole, favours compounds with a hit. Of some 83,000 tested, about 20% had one in any assay.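 Testing used 96-well plates and a 48-hour single-concentration exposure. Example: -40 means 40% of the starting cells died.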 A number with no mark means an inactive call. Activity calls are given as the source filed them. The calls were made as follows: active = growth percent below 10; inactive = the rest.

Test systems include NCI-H23 lung; NCI-H226 lung; NCI-H322M lung; HOP-62 NSCLC; NCI-H460 lung; HOP-92 NSCLC; NCI-H522 lung; A549/ATCC NSCLC; 786-0 renal; COLO 205 colon; DU-145 prostate; K-562 leukemia; MALME-3M melanoma; MDA-MB-231 breast; RXF 393 renal; SF-268 CNS; SF-295 CNS; SF-539 CNS; UACC-257 melanoma; M14 melanoma.
What all share (test): NCI-60 one-dose screen, 48 h (100 = growth as untreated, 0 = no growth, -100 = all killed)
What all share (conditions): 10 µM unless noted

For `CC(c1ccccc1)N1C(=O)C(C2SC(=S)N(C(C)c3ccccc3)C2=O)SC1=S` (stereo not given), the growth is 96.1% in the assay on NCI-H23 lung; 99.9% with NCI-H226 lung; 93.1% with NCI-H322M lung; 97.5% with HOP-62 NSCLC; 82.5% in the assay with NCI-H460 lung; 83.7% in the assay with HOP-92 NSCLC. For the same compound, the growth in the assay on NCI-H522 lung was 77.5%; in the assay with A549/ATCC NSCLC it was 82.3%; in the assay with 786-0 renal, 96.2%; in the assay with COLO 205 colon it was 85.7%; in the assay with DU-145 prostate, 95.1%; with K-562 leukemia it was 57.9%. For the same compound, the growth with MALME-3M melanoma was 69.9%; in the assay on MDA-MB-231 breast, 73.4%; in the assay on RXF 393 renal it was 85.6%; in the assay on SF-268 CNS, 92.2%; in the assay with SF-295 CNS it was 98.6%; in the assay with SF-539 CNS, 50.6%. Moreover, the growth was 81.7% in the assay with UACC-257 melanoma and 69.8% with M14 melanoma.

In the case of `O=c1[nH]ncc(Br)c1Br`, the growth was -57% (active) in the assay on NCI-H23 lung; 112% in the assay with NCI-H226 lung; 94.7% in the assay with NCI-H322M lung; 90.2% with HOP-62 NSCLC; 65.9% with NCI-H460 lung; 62.3% in the assay with HOP-92 NSCLC. Also, the growth in the assay on NCI-H522 lung is -41.3% (active); in the assay with A549/ATCC NSCLC, 69.3%; in the assay on 786-0 renal, 71.6%; in the assay with COLO 205 colon, 22.4%; in the assay with DU-145 prostate, 54.4%; in the assay with K-562 leukemia it was 3.3% (active). For the same compound, the growth in the assay with MALME-3M melanoma is -7.27% (active); in the assay with MDA-MB-231 breast it was 28.7%; with RXF 393 renal, -85.5% (active); with SF-268 CNS, -18.3% (active); in the assay with SF-295 CNS, 102%; in the assay with SF-539 CNS it was 93.5%. Also, the growth with UACC-257 melanoma was -36.7% (active); in the assay with M14 melanoma, -84.8% (active).

For the compound `c1cc(N2CCCC2)c2nc(-c3[nH]ncc3Nc3ncnc4[nH]ccc34)[nH]c2c1`, the growth is -45.3% (active) in the assay with NCI-H23 lung; -40.4% (active) with NCI-H226 lung; -21.1% (active) in the assay on NCI-H322M lung; -13.6% (active) with HOP-62 NSCLC; -4.99% (active) in the assay with NCI-H460 lung; -1.33% (active) with HOP-92 NSCLC. Also, the growth with NCI-H522 lung is -11.3% (active); in the assay with A549/ATCC NSCLC, -7.17% (active); in the assay on 786-0 renal it was -26.1% (active); with COLO 205 colon, -65.9% (active); in the assay on DU-145 prostate, -4.71% (active); in the assay on K-562 leukemia, 6.25% (active). Besides, the growth in the assay on MALME-3M melanoma was -41.4% (active); in the assay with MDA-MB-231 breast, -15.2% (active); with RXF 393 renal, -75.9% (active); in the assay on SF-268 CNS, -25.1% (active); with SF-295 CNS, -34% (active); with SF-539 CNS it was -54.3% (active). For the same compound, the growth in the assay on UACC-257 melanoma was -12.8% (active); in the assay on M14 melanoma, -77.1% (active).

For `COc1cc2nc(Cl)nc(Nc3cccc(C(=O)/C=C/c4ccc(Br)cc4)c3)c2cc1OC`, the growth in the assay with NCI-H23 lung was 96.6%; in the assay with NCI-H226 lung, 83%; in the assay with NCI-H322M lung, 95.1%; with HOP-62 NSCLC, 98%; in the assay on NCI-H460 lung it was 104%; in the assay on HOP-92 NSCLC, 83.6%. The growth in the assay on NCI-H522 lung is 84.3%; in the assay on A549/ATCC NSCLC, 85.1%; with 786-0 renal, 87%; in the assay with COLO 205 colon, 101%; in the assay on DU-145 prostate, 97.6%; in the assay on K-562 leukemia it was 35.9%. In addition, the growth with MALME-3M melanoma is 105%; in the assay with MDA-MB-231 breast, 78%; in the assay on RXF 393 renal, 85.1%; in the assay on SF-268 CNS, 94.5%; in the assay with SF-295 CNS it was 86.1%; in the assay with SF-539 CNS, 82.2%. Besides, the growth in the assay with UACC-257 melanoma is 107%; in the assay on M14 melanoma, 89.8%.

Regarding `C=C1CC[C@@H](C(=O)OC)Cc2nc(C)ccc21`, the growth is 97% with NCI-H23 lung; 103% in the assay with NCI-H226 lung; 109% with NCI-H322M lung; 106% in the assay on HOP-62 NSCLC; 106% in the assay on NCI-H460 lung; 106% with HOP-92 NSCLC. The growth in the assay on NCI-H522 lung was 86.4%; with A549/ATCC NSCLC, 98.5%; in the assay with 786-0 renal it was 101%; in the assay with COLO 205 colon it was 117%; with DU-145 prostate it was 119%; in the assay with K-562 leukemia it was 101%. Besides, the growth in the assay with MALME-3M melanoma was 105%; in the assay with MDA-MB-231 breast, 108%; with RXF 393 renal, 118%; in the assay on SF-268 CNS, 109%; in the assay with SF-295 CNS, 98.4%; in the assay on SF-539 CNS, 99.3%. Further, the growth in the assay on UACC-257 melanoma was 94.4%; in the assay on M14 melanoma, 105%.

Regarding `Cc1cc(N2CCN(C)CC2)nc(N(CCNc2ccnc3cc(Cl)ccc23)Cc2ccco2)n1`, the growth in the assay on NCI-H23 lung was 57.5%; in the assay on NCI-H226 lung, 92.9%; in the assay on NCI-H322M lung, 51%; with HOP-62 NSCLC, 26.8%; in the assay on NCI-H460 lung, 24.3%; in the assay with HOP-92 NSCLC, 49.2%. Also, the growth with NCI-H522 lung is 53.7%; with A549/ATCC NSCLC it was 41.4%; in the assay on 786-0 renal, 32.6%; with COLO 205 colon it was -5.82% (active); in the assay on DU-145 prostate, 56.8%; with K-562 leukemia it was 1.61% (active). Further, the growth is -57.7% (active) with MALME-3M melanoma; 9.87% (active) in the assay with MDA-MB-231 breast; 40.4% in the assay on RXF 393 renal; 52.8% in the assay on SF-268 CNS; -15.3% (active) in the assay on SF-295 CNS; -68.3% (active) in the assay with SF-539 CNS. Besides, the growth was 5.22% (active) with UACC-257 melanoma and -87.5% (active) in the assay with M14 melanoma.

`CN(CSc1ccc(Cl)cc1)c1ccc(CSc2ccc(Cl)cc2)cc1`: the growth is 90.6% with NCI-H23 lung; 43.3% with NCI-H226 lung; 86.4% in the assay on NCI-H322M lung; 118% with HOP-62 NSCLC; 62% in the assay with NCI-H460 lung; 57.2% in the assay with HOP-92 NSCLC. In addition, the growth in the assay on NCI-H522 lung was 32%; in the assay with A549/ATCC NSCLC it was 50.5%; in the assay on 786-0 renal, 31.6%; in the assay on COLO 205 colon it was 41%; in the assay with DU-145 prostate, 87.8%; with K-562 leukemia it was 83.7%. Moreover, the growth was 102% in the assay on MALME-3M melanoma; 22.2% in the assay on MDA-MB-231 breast; 68.7% in the assay with RXF 393 renal; 43.3% in the assay on SF-268 CNS; 70.5% in the assay with SF-295 CNS; 47.4% with SF-539 CNS. In addition, the growth with UACC-257 melanoma is 76%; in the assay on M14 melanoma, 49.7%.

For `Clc1ccc2c(NCCNc3nc(-c4ccccc4)cc(-c4ccccc4)n3)ccnc2c1`, the growth was -47.3% (active) in the assay on NCI-H23 lung; -56.2% (active) in the assay with NCI-H226 lung; -10.5% (active) in the assay on NCI-H322M lung; -73.6% (active) in the assay on HOP-62 NSCLC; -73% (active) in the assay on NCI-H460 lung; -66.8% (active) in the assay with HOP-92 NSCLC. Moreover, the growth in the assay with NCI-H522 lung is -69.9% (active); in the assay on A549/ATCC NSCLC it was -75.2% (active); in the assay on 786-0 renal, -90.8% (active); in the assay on COLO 205 colon it was -72.2% (active); in the assay with DU-145 prostate it was -34.1% (active); in the assay on K-562 leukemia it was -46.6% (active). The growth in the assay with MALME-3M melanoma is -89.3% (active); in the assay on MDA-MB-231 breast, -80.9% (active); in the assay with RXF 393 renal, -88.2% (active); with SF-268 CNS, -59.7% (active); with SF-295 CNS, -75.8% (active); with SF-539 CNS, -81.1% (active). Also, the results for the growth with UACC-257 melanoma and in the assay on M14 melanoma were 77.8% and -75.4% (active), respectively.

For the origin of these results see PubChem BioAssay (NCI).
